RORgamma inh: inhibitors of mouse ROR gamma transcriptional activity; P51450; Drosophila S2 Gal4-RORgamma UAS-luciferase reporter, 20 h; Potency, µM (highest dose often 53.6 µM), usual class: inhibitors; 310,000 tested, 5.4% active; AID 2551; note: nearly all actives have a fitted effect of over 60% in size
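A Gal4/UAS one-hybrid system in insect cells: metallothionein-promoter Gal4–ROR gamma fusion plus Photinus luciferase reporter. Copper sulfate 700 uM final, 20 hr ambient incubation, luminescent detection after 10 min with reagent.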
B2AR arrestin: agonists driving beta-arrestin recruitment to human beta2-adrenergic receptor. 330,000 tested, 0.02% active. P07550. Potency, µM (series often up to 46.1 µM), most hits filed as activators. beta-arrestin recruitment to beta2AR, cell-based reporter. AID 492947; note: nearly all actives have a fitted effect of over 65% in size
Target sequence (P07550 whole entry, looked up): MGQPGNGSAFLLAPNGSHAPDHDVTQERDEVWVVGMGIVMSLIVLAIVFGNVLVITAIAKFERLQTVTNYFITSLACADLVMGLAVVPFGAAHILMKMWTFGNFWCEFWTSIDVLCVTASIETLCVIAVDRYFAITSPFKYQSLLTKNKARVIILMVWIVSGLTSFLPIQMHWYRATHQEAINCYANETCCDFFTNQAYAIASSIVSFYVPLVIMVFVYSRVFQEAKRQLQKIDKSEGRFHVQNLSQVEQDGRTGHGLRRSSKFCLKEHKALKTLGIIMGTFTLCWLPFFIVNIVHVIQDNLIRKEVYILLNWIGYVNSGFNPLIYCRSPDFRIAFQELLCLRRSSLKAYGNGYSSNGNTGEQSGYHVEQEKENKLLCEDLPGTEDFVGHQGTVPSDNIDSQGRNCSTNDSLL
VP16 counter: Gal4-VP16 reporter inhibition counter-screen; Potency, µM (titrated, usually from 53.6 µM), hits mostly inhibitors; 310,000 tested, 3.5% active; Drosophila S2 Gal4-VP16 UAS-luciferase, luminescence, 20 h;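 note: Gal4-VP16 expression switched on by copper sulfate through the metallothionein promoter; nearly all actives have a fitted effect of over 50% in size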
TSHR antagonist: blocks TSH signaling through the human TSH receptor; P16473; TSHR-expressing cells, TSH-stimulated cAMP HTRF, 2 h; active compounds read low; activity change, negative = inhibition, % at 11.5 µM; 330,000 tested, 0.2% active; AID 504810;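 active = activity change below a set negative limit, meaning inhibition stronger than a set level, cut at about -70% in these data; inconclusive = activity change between two set negative limits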
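Read-out is FRET at 665 nm (cryptate excitation 337 nm) from a cryptate-tagged anti-cAMP antibody, competed by cell cAMP against cAMP-d2. Compounds are tested on freshly harvested TSHR cells challenged with 4nM TSH (EC80) for 2 hours at 37 deg C.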
ELG1 DNA repair: ELG1-dependent DNA repair inhibition. HEK293T ELG1-luciferase reporter, luminescence, 16 h; DNA damage induced by 5-fluorouridine. Potency, µM (titrated, usually from 46.1 µM), most hits filed as inhibitors. 330,000 tested, 2.3% active. AID 504467; note: nearly all actives have a fitted effect of over 55% in size
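Luminescence from the luciferase reporter, measured 30 min after ONE-Glo reagent at room temperature, was the read-out. Beforehand, 2,000 cells per well were exposed for 16 hr at 37 °C to 5-fluorouridine together with compound or vehicle.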
Hits are given with their value; . = inactive; ? = inconclusive; / = no result given; [ ] = remark or other dose. An excerpt weighted towards active compounds, which were near 7.5% of everything screened. Unless noted, calls come from the whole dose curve; as a rule, active = well fitted curve in the direction sought with a large enough effect; inconclusive = small, poorly fitted or top-dose-only effect, or another doubt; inactive = no such curve, though single readings can be large; an effect the other way counts as inactive or inconclusive.

SMILES	RORgamma inh	B2AR arrestin	VP16 counter	TSHR antagonist	ELG1 DNA repair
CCc1nnc(NC(=O)CSc2ncc(-c3ccccc3)n2C)s1	11µM	.	?	.	?
C=CCc1ccccc1OCC(=O)NNC(=S)NCc1ccccc1	1.4µM	.	10µM	.	.
CCC(C)C(=O)Nc1nccs1 (centres undefined)	5.6µM	.	18µM	.	?
Fc1cccc(Cc2noc(CN3CCSCC3)n2)c1	.	.	.	.	.
C=CCN1C(=O)/C(=c2\sc3nc(=O)c(Cc4ccccc4)nn3c2=O)c2ccccc21	11µM	.	?	.	.
COc1cccc(C(=O)Nc2ccc3nc(N4CCN(c5ncccn5)CC4)cc(C)c3c2)c1OC	?	.	.	?	2.6µM
O=C(Cc1cccs1)N/N=C/C=C/c1ccccc1[N+](=O)[O-]	.	.	.	.	?
Cc1nc2ccccc2c(=O)n1/N=C/c1ccccc1	.	.	?	.	?
COc1ccc(NC(=S)Nc2ccccc2SC)c(OC)c1	11µM	.	?	.	.
FC(F)(F)c1cnc(N/N=C/c2ccncc2)c(Cl)c1	13µM	.	?	.	.
CCN(CC)C(=O)Cn1c(=O)n(Cc2ccc(F)cc2)c(=O)c2sccc21	.	.	.	.	.
CCN(CC)CCn1c2ccccc2c2nc3ccccc3nc21	.	.	.	.	?
CCOC(=O)Cn1c(CN2CCN(C(=O)c3ccco3)CC2)nc2c1c(=O)n(C)c(=O)n2C	.	.	.	.	.
CN(C)CCCNc1cc(C(C)(C)C)nc2c(-c3ccccc3)cnn12	1.4µM	.	2.5µM	.	?
Cc1ccc(S(=O)(=O)NCc2cc(=O)n(C)c(=O)n2C)cc1C	.	.	?	.	.
CNC(=S)N=Nc1c(O)[nH]c2ccccc12	3.2µM	.	?	.	?
Nc1cccc(-c2nc3ccc(N)cc3s2)c1	3.5µM	.	?	.	?
CCCC(=O)NC(=S)Nc1ccc(Cl)cn1	3.55µM	?	6.31µM	.	?
CCCCCOc1ccc(NC(=O)CCCC(=O)O)cc1	.	.	.	.	.
O=C(c1ccc(F)cc1)c1cc2ccc(O)cc2oc1=O	.	.	.	.	?
Cc1ccc(C(=O)c2ncc[nH]2)cc1	/	.	/	.	?
Cn1c(=O)c2c(nc(CN3CCc4ccccc4C3)n2CCCO)n(C)c1=O	.	.	.	.	.
Cc1ccc(NC(=O)c2ccccc2-c2ccc(C(F)(F)F)cc2)cc1S(=O)(=O)N1CCOCC1	.	.	.	.	21µM
CC(C)C(=O)NC(c1ccc(Cl)cc1Cl)c1ccc2cccnc2c1O (centres undefined)	4.5µM	.	3.2µM	.	.
Cc1ccc(C(=O)N/N=C\c2sccc2C)cn1	?	.	?	.	?
SMILES	RORgamma inh	B2AR arrestin	VP16 counter	TSHR antagonist	ELG1 DNA repair
Cc1ccc(NC(=O)CN2C(=O)NC3(CCCCC3C)C2=O)cc1S(=O)(=O)N1CCCCC1 (centres undefined)	/	.	/	.	.
CC(C)CC1NC(=O)c2ccccc2-n2c1nc1ccc(F)cc1c2=O (centres undefined)	/	.	/	.	.
S=c1nc[nH]c2c1cnn2-c1ccccc1	3.55µM	.	3.98µM	.	?
Cc1nc2ccccc2c(=O)n1CCc1ccccc1	.	.	.	.	.
COc1ccc(NC(=O)N2CC3(CCN(S(=O)(=O)c4ccccc4)CC3)C2)cc1	.	/	.	/	/
CC1CCN(S(=O)(=O)c2ccc(C(=O)Nc3nnc(-c4ccco4)o3)cc2)CC1	0.355µM	.	0.501µM	.	?
O=C(CC(=O)c1ccccc1O)c1cccc(F)c1	7.08µM	.	?	.	.
CCC(CC)=N/N=C/c1c(O)n(CC)c2cc(C3=NNC(=O)CC3)ccc12	?	.	?	.	20.6µM
COC(=O)c1ccc2c(=O)n(CCO)c(=S)[nH]c2c1	.	.	.	.	.

Screening results: PubChem BioAssay, National Center for Advancing Translational Sciences (NCATS)
